# Test system: T1, p38-alpha
# T1 construct: gene MAPK14
# Conditions: 1 µM; n = 1
# 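Further: KINOMEscan kinase panel screen.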
smiles,measurement,value
Cl.Oc1cc(-c2nc(-c3ccccc3)[nH]c2-c2ccncc2)ccc1Cl [SB-386023],%Inh,85%
